Source: PubChem BioAssay AID1963318 (National Center for Advancing Translational Sciences (NCATS), 2024)
In all, about 1,300 compounds went through this assay and about 100 (7.7%) were called active. Inconclusive results (about 19%) are left out. Only a sample is shown. A number with no mark means an inactive call. The call rests on the fitted dose curve; in most records, active means well fitted activation curve with a large enough effect; inconclusive means small, poorly fitted or top-dose-only effect; inactive means no such curve, though single readings can be large or run the other way.

Target: Luciferin 4-monooxygenase (Photinus pyralis) (UniProt P08659)
Sequence (P08659 whole entry, looked up): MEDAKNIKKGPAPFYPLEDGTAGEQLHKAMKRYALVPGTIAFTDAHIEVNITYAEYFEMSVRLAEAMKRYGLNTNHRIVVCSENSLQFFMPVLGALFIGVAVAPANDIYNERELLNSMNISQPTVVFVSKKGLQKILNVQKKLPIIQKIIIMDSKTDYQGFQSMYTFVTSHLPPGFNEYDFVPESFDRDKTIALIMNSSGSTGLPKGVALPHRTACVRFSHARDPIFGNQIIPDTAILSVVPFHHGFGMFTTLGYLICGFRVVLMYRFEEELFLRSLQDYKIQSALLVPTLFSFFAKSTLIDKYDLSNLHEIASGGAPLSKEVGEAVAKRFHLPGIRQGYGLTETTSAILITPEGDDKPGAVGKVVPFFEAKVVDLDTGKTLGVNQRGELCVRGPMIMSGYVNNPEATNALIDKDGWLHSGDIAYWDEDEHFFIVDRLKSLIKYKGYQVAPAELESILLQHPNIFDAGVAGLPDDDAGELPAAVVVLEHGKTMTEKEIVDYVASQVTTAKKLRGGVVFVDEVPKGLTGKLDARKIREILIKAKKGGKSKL
Assay: Firefly luciferase (FLuc-C-HiBiT) SDR gain of signal screen - without ATP; further: nearly all actives have a fitted effect of over 55% in size
Details: Purified FLuc-C-HiBiT, Nano-Glo HiBiT luminescence, no ATP; series mostly up to 32.7 µM; activation (signal gain): at the top concentration
Excerpt: PI: James Inglese Ph.D. National Center for Advancing Translational Sciences (NCATS), National Institute of Health (NIH), Maryland Discovery and optimization of novel protein-binding ligands underlies many of the methods and applications of biology, drug discovery, clinical diagnostics, and environmental toxicology. Assays for detecting the interaction of, for example, a molecule with a macromolecular target also referred to here as the target of interest (TOI) is dependent on a compatible output technology. Depending on the nature and knowledge surrounding the TOI, whether a receptor, enzyme, regulatory subunit or scaffold, or a sequence-defined nucleic acid folded into a complex tertiary structure, assay strategies can vary widely. Here we exploit ligand-biased changes in the structural dynamics of the target protein to control reporter alpha complementation allowing a non-competitive, non-functional, non-separation measure of ligand-target interaction. […] Secondly, we show the specificity and sensitivity of the SDR for the Abelson tyrosine kinase (ABL1) compared to the serine/threonine protein kinase A, using an enriched chemical library of 128 compounds selected, in part, for activity annotated with ABL1 kinase activity using the Pharos database (3). References: (1) A. S. Dixon et al., NanoLuc Complementation Reporter Optimized for Accurate Measurement of Protein Interactions in Cells. ACS Chem Biol 11, 400-408 (2016). […] Chemistry & Biology, 19, 1060 - 1072 (2012). (3) K. J. Kelleher et al., Pharos 2023: an integrated resource for the understudied human proteome. Nucleic Acids Res 51, D1405-D1416 (2023).
1. Reagent. Dispense 4 uL FLuc-C-HiBiT enzyme-buffer solution per well at a final enzyme concentration of 10 nM with or without 10 uM ATP into columns 2-48 of white, solid bottom medium bind 1536-well plates (Greiner Bio-One) by BioRaptr 2. Dispense respective buffer without enzyme at 4 uL/well in column 1 of assay plates. 2. Compounds. Library compounds and PTC124 control added at 23 nL per well, transfer by Pin Tool. 3. Incubation. Incubate enzyme and compounds at room temperature for >30 min, protect from light. 4. Reagent. (SDR assay) Add 3 uL/well of Nano-Glo HiBiT reagent (Promega) to assay plates for SDR assay without ATP. 5. Incubation. Incubate enzyme and substrate or detection reagent at room temperature for 5-10 min, protect from light. 6. Detector. HiBiT SDR assay measured using CCD-based camera (ViewLux) with settings as follows: Exposure, 1 sec; Gain, High; Speed, Slow; Binning, 2X. REFERENCES: Inglese J, Shamu CE and Guy RK, Reporting data from high throughput screening of small molecule libraries, Nature Chemical Biology, 2007, 3(8): 438-441. doi.org/10.1038/nchembio0807-438.
Potency means the concentration at half of the fitted maximal effect.

SMILES | activation (signal gain) | Potency
Cc1ccc(Cl)cc1-n1ncc2c(N3CCC(C(N)=O)CC3)ncnc21 | 12% | –
OCC1CCCN(c2ncnc3c2cnn3-c2ccccc2)C1 (centres undefined) | – | 1.76 µM (active)
Cc1nn(-c2ccc(C(C)C)cc2)c(C)c1[C@@H]1C=C[C@@H](NC(=S)NCC(C)C)C1 | 13.7% [at 49.3 µM] | –
O=C(CCCc1ccccc1)N1CCC2(CC1)CC(O)CCO2 (centres undefined) | 21.2% | –
Cc1ccc(-c2nc(C(=O)N(C)Cc3ccccc3)no2)cc1 | 13.1% | –
COc1ccc(-c2nc3ccccc3s2)cc1NC(=O)COc1ccccc1C | 7.67% | –
CC(C)C(=O)Nc1cc(-c2nc3ccccc3s2)ccc1Cl | 11.7% | –
Cc1cccc(C(=O)Nc2ccc(-c3nc4ccccc4s3)c(C)c2)c1 | 21.9% | –
Cc1cc2nn(-c3ccc(Cl)cc3)nc2cc1NC(=O)C(C)C | 17.2% | –
CNc1nc(C(=O)NCc2ccc3[nH]c(-c4ccc(F)cc4)c(C)c3c2)cs1 | 13.1% | –
Cc1ccc(-c2nnc(SCc3ccccc3C)o2)cc1 | 13.5% | –
O=C(CSc1ccc(F)cc1)Nc1ccccc1-c1nc2ccccc2s1 | 10.6% | –
COc1cccc(-c2nc3ccc(-c4ccc5c(c4)OCO5)cc3o2)c1OC | 24.4% | –
O=C(Nc1ccccc1)c1nc2c(o1)CCN(Cc1cccc(Cl)c1)CC2 | 18.4% [at 49.3 µM] | –
Oc1cccc(-c2cc3c(cn2)CN(Cc2cccnc2)CCN3)c1 | 18.1% [at 49.3 µM] | –
CCNC(=O)C1C(c2cccc(NC(=O)c3ccc(OC)cc3)c2)OC(=O)N1Cc1ccc(C)cc1 (centres undefined) | 19.8% | –
CC(=O)c1ccc(NC(=O)CSc2nnc(NC(=O)Nc3ccccc3)s2)cc1 | 19.1% | –
Cn1ccnc1CN1CCc2nc(C(=O)Nc3ccccc3)oc2CC1 | 18.4% [at 49.3 µM] | –
COc1ccccc1OC1(C(=O)O)CCN(c2ncnc3nc[nH]c23)CC1 | 11.8% | –
O=C(NCc1ccc(F)c(Cl)c1)C1CCN(C(=O)c2ncn3c2COC(c2ccccc2)C3)CC1 (centres undefined) | 12% | –
COc1ccc(-c2cc(N3CCCC(NC(=O)c4ccsc4)C3)n[nH]2)cc1 (centres undefined) | 19.3% | –
CCOC(=O)C1CCN(C(=O)c2cccc3c2CCN3C(=O)Nc2ccccc2)CC1 | 16.3% | –
Cc1cc(C)n(CCC(=O)N2CCC(Cc3noc(C4CC4)n3)C2)n1 (centres undefined) | 9.71% | –
OC1(CN2CCCCC2)CCN(c2nc3ccccc3s2)C1 (centres undefined) | 16% | –
O=C(NCC1CC1)C1CCN(C(=O)c2ncn3c2COC(c2ccccc2)C3)CC1 (centres undefined) | 12.6% | –
OCc1cccc(-c2cc3c(cn2)CN(Cc2ccccc2)CCN3)c1 | 19.2% [at 49.3 µM] | –
CN1c2cc(C(=O)Nc3ccccc3)ccc2C(=O)N2CCCCCC21 (centres undefined) | 17% | –

SMILES | activation (signal gain) | Potency
Cc1ccc2cc(CN3CCN(CC(N)=O)CC3)c(-c3cccs3)nc2c1 | 17.7% | –
Cc1nn(-c2ccc(C(C)C)cc2)c(C)c1[C@@H]1C=C[C@@H](NC(=O)Nc2ccccc2)C1 | 14.5% [at 49.3 µM] | –
COc1ccc(C)cc1NC(=O)Nc1cccc(-c2ccc(N3CCCCC3)nn2)c1 | – | 8.81 µM (active)
CC(=O)c1nn(-c2ccc(OC(F)(F)F)cc2)nc1Nc1ccccc1 | 14.5% | –
O=C(/C=C/c1ccccc1)Nc1cc(-c2nc3cc(Cl)ccc3o2)ccc1Cl | 14.8% | –
O=C(NC1CCN(c2cc(-c3ccc(F)cc3)[nH]n2)C1)c1cc2ccccc2[nH]1 (centres undefined) | 18.6% | –
Cc1nn(-c2ccc(C(C)C)cc2)c(C)c1[C@@H]1C=C[C@@H](NC(=O)CC2(CC(=O)O)CCCC2)C1 | 15.4% | –
OCCN1CCN(c2nc(N3CCCCC3)c3cnn(-c4ccc(Cl)cc4)c3n2)CC1 | 11.8% | –
CC(=O)Oc1ccccc1C(=O)Nc1ccc(-c2nc3ccc(C)cc3s2)cc1 | 20.9% | –
C[S+](=O)([O-])CCn1ncc2cc(OCc3cccc(-c4ccccc4)c3)ccc21 | 15.9% [at 49.3 µM] | –
Cc1ccc(-n2ncc3c(N4CCC(C(N)=O)CC4)ncnc32)cc1 | 15.7% | –
O=C([C@@H]1C[C@@H](O)[C@H](O)[C@@H]2NC(=S)N(c3ccc(OC(F)(F)F)cc3)[C@@H]21)N1CCCCC1 | 18.3% | –
CCc1cccc(NC(=O)c2cc(-c3ccccc3)n[nH]2)c1 | 25.8% | –
COc1cc(F)ccc1-c1ccc(COc2ccc3c(cnn3CCC(=O)O)c2)cc1 | 10.6% [at 49.3 µM] | –
Cc1ccc(C2Cn3nnc(C(=O)N4CCC(C(=O)NCCc5ccccc5)CC4)c3CO2)cc1 (centres undefined) | 9.42% | –
Cc1nnn2c(C(=O)NC3CC3)cccc12 | 15.7% [at 65.7 µM] | –
CC(=O)Nc1ccc(NC(=O)CCCc2nc(-c3ccc(C(C)(C)C)cc3)no2)cc1 | 24.7% | –
Cc1nn(-c2ccc(C(C)(C)C)cc2)c(C)c1[C@@H]1C=C[C@@H](NC(=O)c2ccco2)C1 | 9.96% [at 49.3 µM] | –
O=C(COc1ccc(Cl)cc1)Nc1ccc(-c2nc3cc(Cl)ccc3o2)c(O)c1 | 11.7% | –
CN1CCN(C[C@@H]2CN(C(=O)CCCc3ccccc3)C[C@@H]2CO)CC1 | 8.6% | –
Fc1ccc(Nc2nc(-c3ccccc3F)no2)cc1 | 22% | –
COc1ccc(CC(=O)Nc2ccc(-c3nc4ccccc4s3)c(C)c2)cc1 | 11.5% | –
Cc1cccc(-c2cccc(NC(=O)C3CCCN(C(=O)CC(F)(F)F)C3)c2)c1 (centres undefined) | 12.4% | –
Oc1ccc(-c2nc(C3CC3)nc3c2CCN(Cc2cccc(F)c2)CC3)cc1 | 9.06% | –
Cc1ccc(C(=O)Nc2ccc(-c3nc4ccccc4s3)c(O)c2)cc1 | 15.8% | –
O=C(NCc1ccccc1)C1CCN(C(=O)c2ncn3c2COC(c2ccccc2)C3)CC1 (centres undefined) | 16.6% | –
Cc1ccc(Nc2c(-c3ccc(N(C)C)cc3)nc3nc[nH]n23)cc1 | 18.3% | –
